# In PubChem BioAssay (Tox21):
# Results filed as inconclusive are left out. Entries that show only a call come without a potency. Calls of active or inactive are those of the source. Unless noted, calls follow the shape of the dose curve; as a rule, active = well fitted curve in the direction sought with a large enough effect in the repeat runs; inconclusive = weak or mixed curves; inactive = no such curve, though single readings can be large; an effect the other way counts as inactive or inconclusive.
# Columns and labels:
# [1] = qHTS assay to identify small molecule agonists of the estrogen related receptor (ERR) signaling pathway (AID 1224820)
# Procedure, shortened: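 Cells: ERR line from NTP, 2,000/well. Pre-incubation 6 h, 37 C/5% CO2. Compound (DMSO) pin transfer, 18 h 37 C. One-Glo, 30 min RT, luminescence.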
# [2] = system: estrogen-related receptor alpha (ERRalpha) with PGC-1alpha coactivator, human; assay: qHTS assay to identify small molecule antagonists of the estrogen related receptor signaling pathway with the pleiotropic PPARgamma coactivator (PGC) (AID 1224821; calls by dose curve; also: nearly all actives have a fitted effect of over 50% in size)
# Procedure, shortened: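 Luminescent read-out (One-Glo, 30 min at room temperature) following 18 h treatment of PGC/ERR cells at 37 C with compounds delivered in DMSO. Cells had settled 6 h at 37 C/5% CO2 before dosing.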
# [3] = qHTS assay to identify small molecule agonists of the estrogen related receptor signaling pathway with the pleiotropic PPARgamma coactivator (PGC) (AID 1224823)
# Procedure, shortened: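 Steps: plate PGC/ERR cells at 2,000 cells/well; incubate 6 h, 37 C/5% CO2; pin-transfer compounds (DMSO); incubate 18 h, 37 C; add One-Glo; 30 min RT; read luminescence.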
# [4] = qHTS assay to identify small molecule antagonists of the estrogen related receptor signaling pathway with the pleiotropic PPARgamma coactivator (PGC) cell viability counter screen (AID 1224822;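 also: viability read after 17.5 h compound exposure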)
# Procedure, shortened: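 Cells: PGC/ERR, 2,000/well, 1536-well format. Pre-incubation 6 h, 37 C/5% CO2. Compound exposure 17.5 h, 37 C. Detection: CellTiter-Fluor, 30 min, fluorescence.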
# [5] = target: Luciferin 4-monooxygenase (Photinus pyralis) (UniProt P08659); assay: qHTS assay to identify small molecule inhibitors of firefly luciferase (AID 1224835); also: nearly all actives have a fitted effect of over 25% in size
# Procedure, shortened: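 Biochemical qHTS: compounds run as interplate titrations against purified firefly enzyme, with D-luciferin and ATP each at its KM concentration. Light output recorded by CCD imaging.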
# Potency is read from the fitted curve at half-maximal effect.
# Chain of Luciferin 4-monooxygenase (Photinus pyralis) (P08659 whole entry, looked up): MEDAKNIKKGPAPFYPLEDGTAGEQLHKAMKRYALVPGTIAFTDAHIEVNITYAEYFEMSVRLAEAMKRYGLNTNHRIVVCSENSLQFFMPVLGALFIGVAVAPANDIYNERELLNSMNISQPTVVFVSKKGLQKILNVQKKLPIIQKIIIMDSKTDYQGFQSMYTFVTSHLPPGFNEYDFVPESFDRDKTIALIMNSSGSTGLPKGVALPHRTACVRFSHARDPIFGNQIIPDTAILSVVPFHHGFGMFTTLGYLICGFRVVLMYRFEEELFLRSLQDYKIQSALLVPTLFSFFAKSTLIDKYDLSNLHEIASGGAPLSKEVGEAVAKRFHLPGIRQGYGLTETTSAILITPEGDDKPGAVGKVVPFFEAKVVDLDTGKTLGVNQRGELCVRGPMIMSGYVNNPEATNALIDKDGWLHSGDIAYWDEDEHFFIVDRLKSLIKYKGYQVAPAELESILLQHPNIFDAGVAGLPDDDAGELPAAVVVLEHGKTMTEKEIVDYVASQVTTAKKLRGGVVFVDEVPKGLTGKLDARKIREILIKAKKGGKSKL
Structure (SMILES),Potency [1],Potency [2],Potency [3],Potency [4],Potency [5]
O=C1c2ccccc2-c2n[nH]c3cccc1c23,inactive,inactive,inactive,,
CC(C)N(CCC(=O)c1ccc2ccccc2c1)Cc1ccccc1,inactive,,inactive,,
CN1CCCC1CCOC(C)(c1ccccc1)c1ccc(Cl)cc1 (configuration not stated),inactive,inactive,inactive,,
C=CCN1CCc2c(cc(O)c(O)c2Br)[C@@H](c2ccccc2)C1,inactive,,inactive,inactive,
CN(C)c1ccc(/C=C2\C(=O)Nc3ccccc32)cc1,3.35 µM (active),inactive,3.1 µM (active),,
CC(=O)N(C)C,,,,,inactive
CC(=O)/C=C1\C(=O)N(C)c2ccccc21,inactive,28.7 µM (active),inactive,,
O=C(CCCCCN1CCN(c2ccccc2-c2ccccc2)CC1)NC1CCCc2ccccc21 (configuration not stated),inactive,,inactive,,
NS(=O)(=O)C#Cc1ccccc1,inactive,,inactive,,
C[C@@H](c1ncncc1F)[C@](O)(Cn1cncn1)c1ccc(F)cc1F,inactive,inactive,inactive,inactive,
CCOC(=O)N1CCN(/[N+]([O-])=N/Oc2ccc([N+](=O)[O-])cc2[N+](=O)[O-])CC1,inactive,,inactive,,
COc1ccc(/C=C/c2nc(NCCCN(C)C)c3ccccc3n2)cc1,inactive,23.7 µM (active),inactive,,
COC(=O)C1=C(C)NC(C)=C([N+](=O)[O-])C1c1ccccc1C(F)(F)F (configuration not stated),inactive,,inactive,,
Nc1nc(N)c(N=O)c(OCC2CCCCC2)n1,inactive,inactive,inactive,,
COc1ccc2ccccc2c1,,,,,inactive
COc1ccc2c(c1)c(CC(=O)O)c(C)n2C(=O)c1ccccc1,inactive,inactive,inactive,inactive,
Oc1cc2c(cc1O)CN(C(=S)NCCc1ccc(Cl)cc1)CCC2,inactive,inactive,inactive,inactive,
CCCCN(CC)c1nc(C)nc2c1c(C)cn2-c1c(C)cc(C)cc1C,inactive,12.8 µM (active),inactive,,
COc1cc(C(O)CO)ccc1O (configuration not stated),,,,inactive,
O=[N+]([O-])c1ccc2c(c1)S(=O)(=O)C=C2,inactive,,,11.4 µM (active),

Structure (SMILES),Potency [1],Potency [2],Potency [3],Potency [4],Potency [5]
Nc1ccc2c3c(cccc13)C(=O)NC2=O,inactive,inactive,inactive,,
CCCCCCCC1CCC(=O)O1 (configuration not stated),,,,,inactive
Cn1cc(C(F)(F)F)nc1-c1ccc(OCC(O)CNCCOc2ccc(O)c(C(N)=O)c2)cc1 (configuration not stated),inactive,,inactive,inactive,
O=C1NC(=O)c2c1c(-c1ccccc1)cc1[nH]c3ccc(O)cc3c21,inactive,inactive,inactive,,
Nc1c(S(=O)(=O)O)cc(Nc2ccc(Nc3nc(Cl)nc(Nc4ccc(S(=O)(=O)O)cc4)n3)c(S(=O)(=O)O)c2)c2c1C(=O)c1ccccc1C2=O,inactive,18.8 µM (active),inactive,,
Oc1cc2c(cc1O)C(c1ccccc1)CNCC2 (configuration not stated),inactive,,inactive,,
Cc1cccc(C2CN(C)CCc3c2cc(O)c(O)c3Cl)c1 (configuration not stated),inactive,inactive,inactive,,
C=CCN1CCc2c(cc(O)c(O)c2Cl)C(c2ccccc2)C1 (configuration not stated),inactive,inactive,inactive,inactive,
COc1cccc2c1[C@@H]1CN(CCCCn3c(=O)[nH]c4c(sc5ncc(-c6ccccc6)nc54)c3=O)C[C@@H]1CO2,inactive,inactive,inactive,,
Cn1c(=O)c2[nH]c(C3CCCC3)nc2n(C)c1=O,inactive,inactive,inactive,,
COC(=O)C1=C(C)NC(C)=C(C(=O)OC)C1c1cccc(NC(=O)NCCCN2CCC(c3cccc(OC)c3)CC2)c1,inactive,31 µM (active),inactive,20.3 µM (active),
Clc1ccc2c(c1)N=C(N1CCNCC1)c1ccccc1N2,inactive,inactive,inactive,,
CCN(CC)CC#CCOC(=O)C(O)(c1ccccc1)C1CCCCC1 (configuration not stated),inactive,,inactive,,
O=c1oc(Cl)c(Cl)c2ccccc12,inactive,,inactive,,
Cc1ccccc1/C=C/C1=NCCN1,inactive,,inactive,,
CN1C2CC(OC(=O)[C@H](CO)c3ccccc3)CC1C1OC12 (some centres not stated),,,,inactive,
Nc1ccc(N)c([N+](=O)[O-])c1,,,,,35.6 µM (active)
CN(C)S(=O)(=O)c1ccc2c(c1)/C(=C/c1cc3c([nH]1)CCCC3)C(=O)N2,inactive,,23.7 µM (active),inactive,
CC(C)(C)c1ccc(S(=O)(=O)/C=C/C#N)cc1,inactive,,inactive,,
Oc1ccc(/C=C/c2ccc(/C=C/c3ccc(O)cc3)c(Br)c2)cc1,inactive,inactive,inactive,,
